# HP1b chromo inh: HTS for Inhibitors of HP1-beta Chromodomain Interactions with Methylated Histone Tails; Chromobox protein homolog 1 (Homo sapiens), P83916; AlphaScreen HP1-beta / biotin-H3K9me3 peptide binding; Potency, µM (titrated, usually from 114 µM), for inactives: at the highest dose activity change, negative = inhibition, hits mostly inhibitors; actives 0.56% (n = 390,000); further: nearly all actives have a fitted effect of over 70% in size
#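 HP1-beta protein (50 nM final) preincubated 30 min at room temperature with biotinylated H3(1-18)K9me3 peptide (50 nM) in PBS pH 7.4, 0.01% Tween-20, then compound added for 30 min. AlphaScreen streptavidin donor/nickel chelate acceptor beads (10 ug/mL final), 30 min dark, luminescence read.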
# BAZ2B block: qHTS Assay for Inhibitors of BAZ2B; AlphaScreen BAZ2B-H3K14Ac peptide displacement; actives 4.4% (n = 360,000); Bromodomain adjacent to zinc finger domain protein 2B (Homo sapiens), Q9UIF8; Potency, µM (highest dose often 114 µM), without a hit: top-dose activity change, negative = inhibition, most hits filed as inhibitors; further: on the % scale 0 is the no-effect control and ±100 the full control effect; nearly all actives have a fitted effect of over 60% in size
#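 AlphaScreen displacement of biotin-H3(5-23)K14Ac peptide (50 nM final) from BAZ2B (50 nM final) in PBS pH 7.4, 0.01% Tween-20; complex preformed 30 min RT, then compounds (top 110 uM) 30 min RT, beads 20 min dark.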
# L3MBTL1 block: qHTS Assay for the Inhibitors of L3MBTL1 | Potency, µM (top dose mostly 57.1 µM), inactives show at the highest dose activity, negative = inhibition, actives largely listed as inhibitors | AlphaScreen L3MBTL1–H3K9me1 peptide binding | actives 0.66% (n = 230,000); further: on the % scale 0 is the no-effect control and ±100 the full control effect; nearly all actives have a fitted effect of over 60% in size
#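 L3MBTL1 50 nM + b-AHA-H3(1-15)K9me1 75 nM, 30 min RT; compound added, 30 min RT; streptavidin donor/Ni-chelate acceptor beads 10 ug/mL each final, 30 min RT dark; AlphaScreen read.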
# JMJD2A Tudor inh: qHTS Assay for Inhibitors of JMJD2A-Tudor Domain; actives 4.4% (n = 390,000); AlphaScreen JMJD2A-Tudor / H3K4me3 peptide binding; Lysine-specific demethylase 4A (Homo sapiens), O75164; Potency, µM (highest dose often 114 µM), inactives show at the highest dose activity change, negative = inhibition, hits mostly inhibitors; further: on the % scale 0 is the no-effect control and ±100 the full control effect; nearly all actives have a fitted effect of over 50% in size
# Target sequence (O75164 whole entry, looked up, the tested form may be a part): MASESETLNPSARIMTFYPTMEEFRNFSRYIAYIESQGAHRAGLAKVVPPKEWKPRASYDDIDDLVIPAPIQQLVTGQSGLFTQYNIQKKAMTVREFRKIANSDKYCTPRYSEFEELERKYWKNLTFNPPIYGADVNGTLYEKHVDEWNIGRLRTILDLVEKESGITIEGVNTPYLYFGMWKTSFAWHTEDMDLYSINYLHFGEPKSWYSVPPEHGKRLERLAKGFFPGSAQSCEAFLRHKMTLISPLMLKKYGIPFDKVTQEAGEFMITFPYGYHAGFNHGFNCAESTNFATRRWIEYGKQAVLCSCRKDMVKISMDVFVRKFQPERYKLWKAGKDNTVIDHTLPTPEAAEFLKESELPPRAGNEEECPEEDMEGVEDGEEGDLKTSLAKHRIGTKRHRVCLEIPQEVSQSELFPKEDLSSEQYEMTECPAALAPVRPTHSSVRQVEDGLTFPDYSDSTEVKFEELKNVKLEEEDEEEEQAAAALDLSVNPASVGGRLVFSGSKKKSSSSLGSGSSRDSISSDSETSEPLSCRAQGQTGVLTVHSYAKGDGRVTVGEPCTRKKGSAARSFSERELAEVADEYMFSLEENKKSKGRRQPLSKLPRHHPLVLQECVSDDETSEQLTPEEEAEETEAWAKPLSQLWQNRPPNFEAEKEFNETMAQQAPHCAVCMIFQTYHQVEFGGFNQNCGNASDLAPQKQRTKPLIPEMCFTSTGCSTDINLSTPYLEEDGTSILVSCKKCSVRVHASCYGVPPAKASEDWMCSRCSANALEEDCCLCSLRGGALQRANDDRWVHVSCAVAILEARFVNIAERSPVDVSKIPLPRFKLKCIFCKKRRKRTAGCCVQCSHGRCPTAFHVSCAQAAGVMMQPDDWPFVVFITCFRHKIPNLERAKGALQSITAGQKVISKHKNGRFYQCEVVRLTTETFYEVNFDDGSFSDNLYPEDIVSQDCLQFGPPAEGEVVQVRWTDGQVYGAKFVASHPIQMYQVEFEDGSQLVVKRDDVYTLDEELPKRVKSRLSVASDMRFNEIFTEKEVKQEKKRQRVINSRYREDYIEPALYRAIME
# G9a inh: qHTS Assay for Inhibitors of Histone Lysine Methyltransferase G9a; Histone-lysine N-methyltransferase EHMT2 (Homo sapiens), Q96KQ7; G9a H3K9 monomethylation, AlphaScreen, 2 h; Potency, µM (series often up to 102 µM), without a hit: at the highest dose activity, negative = inhibition, most hits filed as inhibitors; actives 8.8% (n = 350,000); AID 504332, 2011; further: on the % scale 0 is the no-effect control and ±100 the full control effect; nearly all actives have a fitted effect of over 75% in size
#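 Chemiluminescent proximity detection of H3K9 monomethylation, read after 10 min bead incubation in the dark. Reaction: 20 nM G9a, 500 nM biotin-H3K9 peptide, 20 uM SAM cofactor, 2 h, room temperature, following 15 min enzyme-compound preincubation.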
# * hit, by the source's call; ? = inconclusive; nt = no result shown; [ ] = another dose, or the depositor's remark. Shown are actives, neighbours in structure and some others; about 11% of the full set was active somewhere. The call rests on the fitted dose curve; in most records, active means well fitted inhibition curve with a large enough effect; inconclusive means small, poorly fitted or top-dose-only effect; inactive means no such curve, though single readings can be large or run the other way. Potency means the concentration at half of the fitted maximal effect.
SMILES,HP1b chromo inh,BAZ2B block,L3MBTL1 block,JMJD2A Tudor inh,G9a inh
O=C(C1=C(O)C(=O)N(CC2CCCO2)C1c1cccc(Cl)c1)c1ccco1 (stereo unspecified),10%,-1%,nt,-3%,?
CN(Cc1ccccc1)C(=S)NC(=O)c1ccccc1,19%,-25%,-6%,-24%,50µM*
Cc1cc(NC(=S)N(CCCN2CCN(C)CC2)Cc2ccco2)ccc1Cl,6%,-27%,2%,-17%,32µM*
Cn1c(=O)c(C#N)c(-c2ccc(F)cc2)c2cc(C(=O)c3cc(Cl)cc(Cl)c3O)cnc21,?,35µM*,-3%,45µM*,?
CCOC(=O)c1c(NC(=O)CSc2cn(CCNC(=O)c3c(F)cccc3F)c3ccccc23)sc2c1CCC2,17%,-35%,nt,-17%,-35%[59 µM]
Cc1cc(C)c(NC(=O)CN(C)S(=O)(=O)c2ccc3c(c2)CCC(=O)N3)c(C)c1,39%,-13%,nt,-7%,7%[59 µM]
CN(C)c1ccc(N=Nc2ccccc2C(=O)OCC(=O)NC2CCCC2)cc1,-87%,13µM*,?,32µM*,11µM*
CCOC(=O)C1CCN(C(=O)c2ccc(NC(=O)c3nsc4ccccc34)cc2)CC1,13%[57 µM],-2%,nt,-22%,-2%[59 µM]
COc1ccc2oc(-c3ccc(C)c(NC(=O)COc4cc(C)cc(C)c4)c3)nc2c1,18%,-14%,nt,-16%,-3%[59 µM]
c1ccc(OCc2nnc3sc(C4COc5ccccc5O4)nn23)cc1 (stereo unspecified),16µM*,50µM*,nt,50µM*,7.9µM*
O=C(Nc1cccc2cccnc12)OCc1ccccc1,12%,nt,nt,-27%,nt
CC(=O)c1c(C)[nH]c(C(=O)NCC2CCCCC2)c1C,13%,-13%,nt,-18%,40µM*
CCCNC(=O)CSc1nc2ccccc2nc1Cc1ccc(Cl)cc1,18%[57 µM],-1%,nt,-11%,12%[59 µM]
Cc1cc(C)cc(OCCSc2nc(-c3ccc(C(C)(C)C)cc3)nc3cc(=O)[nH]n23)c1,3%,-17%,nt,-36%,-10%[59 µM]
C/C(=N\NC(=O)c1ccc(Cl)c(Cl)c1)c1ccc(Br)s1,33%,12%,4%,-5%,27%[59 µM]
Cc1ccc2c(c1)C1(C(=O)N2)N2CCCC2C(C(=O)c2ccc3ccccc3c2)C12C(=O)Nc1ccccc12 (stereo unspecified),?,?,nt,50µM*,?
COC(=O)CCC(=O)OC1(C)C(=O)C=C2C=C(C3CC3)N(C3CC3)C=C2C1=O (stereo unspecified),13%,-16%,nt,-21%,32%[59 µM]
Cc1cc(C)c(S(=O)(=O)N2CCCOC2CNC(=O)C(=O)NCCCn2ccnc2)c(C)c1 (stereo unspecified),20%,?,-7%,1%,5%[59 µM]
O=C(NC1CCCCC1)C(c1ccncc1)N(Cc1ccc(F)cc1)C(=O)c1ccccn1 (stereo unspecified),38%,6%,-7%,-11%,?
COc1ccc(/C=C/C(=O)NC(=S)NNC(=O)c2ccco2)cc1OC,59%,3%,nt,-12%,35µM*
CCN(CC)S(=O)(=O)c1ccc(NC2=NS(=O)(=O)c3ccccc32)cc1,33%,?,nt,-5%,4%
COc1ccc(N2CCN(C(=O)Cc3ccc(Cl)cc3)CC2)cc1,-8%,?,-10%,-34%,50µM*
Cc1ccc(CSc2sc(C(=O)c3ccccc3)c(N)c2C#N)cc1,81%,19%,nt,20%,-33%[59 µM]
CCOC(=O)NC1c2ccccc2Oc2ccccc21,2%,2%,5%,-6%,nt
Cc1ccc(S(=O)(=O)c2nc(S(=O)(=O)c3ccccc3)sc2NCCCOC(C)C)cc1,8%,3%,nt,-24%,1%[59 µM]
SMILES,HP1b chromo inh,BAZ2B block,L3MBTL1 block,JMJD2A Tudor inh,G9a inh
COc1cc(NC(=O)c2cc(C)nc3c2c(C)nn3-c2ccccc2Cl)cc(OC)c1,30%,-24%,nt,-22%,-2%[59 µM]
COc1ccc(NC(=S)Nc2ccccc2OC)c(OC)c1,?,-10%,-12%,?,-16%[59 µM]
COc1ccccc1/C=C/c1nc(C#N)c(N2CCN(c3ccccc3)CC2)o1,-9%,?,nt,-14%,-46%[59 µM]
CCCCCC[n+]1c(-c2ccc(Cl)cc2Cl)csc1Nc1ccccc1,-12%,?,-4%,?,?
O=C(CSc1ccccc1)NCc1ccco1,9%,7%,-5%,-23%,-12%[59 µM]
COc1ccc2ccccc2c1-c1sc(Nc2ccccc2)n[n+]1-c1ccc(F)cc1,?,32µM*,-12%,40µM*,50µM*
c1ccc(NCc2ccccn2)cc1,17%,79µM*,-5%,-32%,4%
Cc1cc(C)cc(NC(=O)CSc2oc(-c3ccccc3)nc2S(=O)(=O)c2ccccc2)c1,9%,-23%,nt,-28%,-3%[59 µM]
CCCn1c2c(c(=N)c3c1CCC3)CCCC2,19%,-1%,-22%,?,13µM*
O=C(NCc1cccnc1)c1ccc(Cl)c(S(=O)(=O)Nc2ccccc2C(=O)NCc2cccnc2)c1,36%,?,0%,-11%,45µM*
CCn1c(=O)n(CC)c2cc(N3CCCC3)c(NC(=O)c3cc(Cl)ccc3OC)cc21,?,25µM*,nt,50µM*,40µM*
COc1ccc2c(c1)cc1c(=O)n(CC(=O)NC3CCCCC3)nc(C)n12,31%,-1%,nt,-9%,12%[59 µM]
COc1ccc(N/N=C(/C#N)S(=O)(=O)C(C)(C)C)cc1,28%,-37%,nt,-7%[57.1 µM],50µM*
Cc1csc(NC(=O)/C=C/c2ccc(C)o2)n1,25%,-39%,-3%,-2%,?
COc1ccc(N2CCN(C(=O)c3ccc(CNS(=O)(=O)c4cc(C)ccc4C)cc3)CC2)cc1,-15%,?,nt,?,32µM*
CCOc1ccc(C(=O)OC(C)CN2CCN(C)CC2)cc1 (stereo unspecified),-10%,-18%,nt,79µM*,?
O=C(O)COCc1nc2ccccc2[nH]1,20%,-20%,8%,-27%,79µM*
COc1ccc(N2C(=O)[C@@H]3[C@H](C2=O)[C@H]2c4ccccc4C=CN2[C@@H]3C(C)=O)cc1,-14%,?,-6%,?,8.9µM*
O=C(NC(=S)NCc1ccccc1)c1ccccc1,30%,-25%,-6%,-22%,45µM*
CCC(C)NC(=O)c1cn(CC)c2ccc(S(=O)(=O)N3CCc4ccccc4C3)cc2c1=O (stereo unspecified),10%,nt,nt,-28%,-27%[59 µM]
CC(=O)Nc1ccc(NC(=O)C(C)OC(=O)c2cccc(S(=O)(=O)N3CCCC3)c2)cc1 (stereo unspecified),20%,2%,-9%,-8%,40µM*

# Source: PubChem (National Center for Advancing Translational Sciences (NCATS))
